{"source": "PubChem BioAssay AID738", "about": "(SRMLSC, 2007)", "note": "In all, about 98,000 compounds went through this assay and about 4,900 (5%) were called active. The entries come from a sample that favours actives as a whole. Values without a mark were called inactive. No stated cut-off is given here; in the data, active means inhibition above about 30%; inactive means the rest.", "data": [{"assay": "growth inhibition of yeast control strain, primary screen, counter-screen for post-Golgi transport modulator project (AID 738)", "details": "efflux-deficient yeast background strain, growth absorbance A615, 16 h; at 10 µM; stronger effect = higher value", "values": [{"smiles": "O=C(c1cc(-c2ccccc2O)on1)N1CCCC1", "inhibition": "12%"}, {"smiles": "COc1ccc(C(c2nnnn2C2CCCCC2)N2CCN(c3ccccc3F)CC2)cc1", "note": "(centres undefined)", "inhibition": "50.5% (active)"}, {"smiles": "COCCOC(=O)C1=C(C)NC(=O)CC1c1cc2c(cc1Br)OCO2", "note": "(centres undefined)", "inhibition": "-3.67%"}, {"smiles": "CCn1cc(C(=O)N2CCN(Cc3ccc4c(c3)OCO4)CC2)c2cc(OC)c(OC)cc2c1=O", "inhibition": "-2.75%"}, {"smiles": "O=c1c2ccccc2c(-c2ccc(F)cc2)nn1-c1ccc(C(F)(F)F)cc1", "inhibition": "23.4%"}, {"smiles": "O=C(CCS(=O)(=O)c1cccc2nsnc12)N1CCN(c2ccccc2F)CC1", "inhibition": "30.8% (active)"}, {"smiles": "CSc1ccc(-c2c(C#N)c(N)nc3c2c(C)nn3-c2ccccc2)cc1", "inhibition": "2.79%"}, {"smiles": "CCCNC(=O)c1c(N)n(-c2ccc(S(N)(=O)=O)cc2)c2nc3ccccc3nc12", "inhibition": "-2.52%"}, {"smiles": "CCOc1ccc2nc(NCCNS(=O)(=O)c3ccccc3)c(C#N)cc2c1", "inhibition": "-2.23%"}, {"smiles": "Cc1cccc(C)c1-n1c(C)cc(/C=C2\\C(=O)NN(c3ccccc3)C2=O)c1C", "inhibition": "20.6%"}, {"smiles": "O=C(Nc1ccc(Cl)cc1)N1CCc2[nH]c3ccccc3c2C1", "inhibition": "36.5% (active)"}, {"smiles": "O=C(COc1ccc(Cl)cc1)N1CCN(c2cccc(C(F)(F)F)c2)CC1", "inhibition": "27.6%"}, {"smiles": "CCOc1ccc(Cn2c(SCCCCC#N)nc3c2c(=O)n(C)c(=O)n3C)cc1OCC", "inhibition": "8.56%"}, {"smiles": "c1ccc2c(C[n+]3csc4ccccc43)cccc2c1", "inhibition": "9.79%"}, {"smiles": "CCCn1nc2cc(C(=O)NCc3ccccc3)ccc2c1OCC", "inhibition": "-6.87%"}, {"smiles": "Nc1c(-c2ccc(F)cc2)cnc2ncnn12", "inhibition": "1.38%"}, {"smiles": "COc1ccc(C(=O)NNC(=O)c2cnccn2)cc1[N+](=O)[O-]", "inhibition": "7.69%"}, {"smiles": "O=c1c2ccccc2oc2nc3n(c(=O)c12)CCCS3", "inhibition": "0.28%"}, {"smiles": "CCC(c1nnnn1C1CCCC1)N(Cc1cccs1)Cc1cc2cccc(C)c2[nH]c1=O", "note": "(centres undefined)", "inhibition": "38.6% (active)"}, {"smiles": "Cc1c(-c2ccccc2)nc(N)c(C#N)c1-c1cccs1", "inhibition": "15%"}, {"smiles": "Cc1ccc(N(NC(=O)C(C)(C)O)C(=O)c2ccccc2)cc1C", "inhibition": "0.77%"}, {"smiles": "COc1ccc(C(C#N)Nc2ccc(C)cc2)cc1", "note": "(centres undefined)", "inhibition": "1.82%"}, {"smiles": "CSc1nc2ccccc2cc1/C=C(\\C#N)c1ccc(Cl)cc1Cl", "inhibition": "24.2%"}, {"smiles": "COC(=O)Cc1nc2ccccc2[nH]1", "inhibition": "0.73%"}, {"smiles": "CCOC(=O)C1=C(CN2CCc3ccccc32)NC(=O)NC1c1ccc(Cl)cc1", "note": "(centres undefined)", "inhibition": "40.8% (active)"}, {"smiles": "CS(=O)(=O)N(CC(O)Cn1c2ccccc2c2ccccc21)c1cccc2ccccc12", "note": "(centres undefined)", "inhibition": "46.2% (active)"}, {"smiles": "C=CCn1c(C)cc(C(=O)CN2C(=O)c3ccccc3C2=O)c1C", "inhibition": "11.4%"}, {"smiles": "O=C(NCCc1ccccc1)/C(=C\\c1ccc([N+](=O)[O-])cc1)NC(=O)c1ccccc1", "inhibition": "3.12%"}, {"smiles": "CC1=NN(C(=O)c2ccccc2Br)C(O)(c2cccnc2)C1", "note": "(centres undefined)", "inhibition": "9.36%"}, {"smiles": "C=CCCC(=O)Nc1nc(C)c(-c2csc(Nc3ccc(Cl)cc3)n2)s1", "inhibition": "50.3% (active)"}, {"smiles": "COc1ccc(/C=C(\\NC(=O)c2ccc(OC)c(OC)c2)C(=O)NCCc2c[nH]c3ccccc23)cc1", "inhibition": "6.34%"}, {"smiles": "CC(CN1CCOCC1)c1ccccc1", "note": "(centres undefined)", "inhibition": "5.77%"}, {"smiles": "C=CCOc1c2ccc(C(=O)N(CC)c3ccc(OC)cc3)cc2nn1C", "inhibition": "7.7%"}, {"smiles": "CCCCN=C1N/C(=C\\c2ccco2)C(=O)N1c1ccccc1", "inhibition": "13.4%"}, {"smiles": "Cc1cc(C)nc(NC(=O)Nc2ccccc2C(F)(F)F)n1", "inhibition": "34.3% (active)"}, {"smiles": "O=C(NCN1CCN(CCO)CC1)c1cnccn1", "inhibition": "-5.66%"}, {"smiles": "CCCCCCC(=O)Nc1nc(C)c(-c2csc(Nc3cc(Cl)ccc3OC)n2)s1", "inhibition": "0.3%"}, {"smiles": "CC1(C)CC(=O)C(C=NCCN2CCN(C(=S)Nc3cccc(Cl)c3)CC2)=C(O)C1", "inhibition": "1.4%"}, {"smiles": "C=CCN(CC=C)C(=O)CN1C(=O)c2ccccc2C1=O", "inhibition": "3.29%"}, {"smiles": "O=C(Nc1nccs1)C1CCN(S(=O)(=O)c2ccc(Cl)c(C(F)(F)F)c2)CC1", "inhibition": "17.7%"}, {"smiles": "CSc1ccc(C#N)cc1NC(=O)c1ccc(Cl)cc1", "inhibition": "-4.75%"}, {"smiles": "Cc1cc(C(=O)Nc2c(C)nn(Cc3ccccc3)c2C)on1", "inhibition": "8.88%"}, {"smiles": "CCCCCCn1c(SCC(=O)c2ccccc2)nc2c1c(=O)[nH]c(=O)n2C", "inhibition": "12.4%"}, {"smiles": "O=C(Nc1ccc2ccccc2c1)Nc1ccc2snnc2c1", "inhibition": "67.9% (active)"}, {"smiles": "CC(C)(CCl)C(=O)Nc1ccc(Sc2ccc(F)cc2)cc1", "inhibition": "37.1% (active)"}, {"smiles": "Cc1ccc(NC(=S)NC(=O)c2ccc(-c3ccccc3)cc2)c(C)c1", "inhibition": "0.3%"}, {"smiles": "COCCn1c(-c2ccc(OC)c(OC)c2)nc2ccccc21", "inhibition": "-0.3%"}, {"smiles": "O=C(c1cc(-c2cccc(O)c2)on1)N1CCc2ccccc2C1", "inhibition": "41% (active)"}, {"smiles": "Cn1cccc1Cc1nnc(SCC(=O)NCCc2ccccc2)n1-c1ccc(F)cc1", "inhibition": "2.46%"}, {"smiles": "Cc1ccc(S(=O)(=O)N2CCC(C(=O)NCC3CCCO3)CC2)cc1", "note": "(centres undefined)", "inhibition": "11.9%"}, {"smiles": "COc1ccc(C(=O)NC(=S)Nc2ccccc2N2CCN(S(C)(=O)=O)CC2)cc1OC", "inhibition": "31.7% (active)"}, {"smiles": "Cc1ccc(C(=O)N/C(=C/C=C/c2ccccc2)C(=O)NCc2ccco2)cc1", "inhibition": "-1.68%"}, {"smiles": "CCCCNC(=S)NNC(=O)c1cc(C)on1", "inhibition": "6.93%"}, {"smiles": "CCOC(=O)c1c(C2CC2)csc1NC(=O)CSCc1c(C)noc1C", "inhibition": "23.3%"}, {"smiles": "O=C(CNC(=O)c1ccccc1)NCC(=O)OCc1ccc(Cl)cc1", "inhibition": "2.68%"}, {"smiles": "CCC(C)n1c(-c2cc(OC)c(OC)c(OC)c2)nc2nc3ccccc3nc21", "note": "(centres undefined)", "inhibition": "38.7% (active)"}, {"smiles": "CC1(C)Cc2ccccc2-c2nc(CN3CCOCC3)[nH]c(=O)c21", "inhibition": "15.4%"}, {"smiles": "CCC1(C)Cc2c(sc3nnn(CC(=O)Nc4ccc(Cl)cc4)c(=O)c23)CO1", "note": "(centres undefined)", "inhibition": "6.74%"}, {"smiles": "O=C(CSc1ncnc2c1cnn2CCc1ccccc1)Nc1ccc(F)cc1", "inhibition": "-3.75%"}, {"smiles": "COc1ccc(CNC(=O)C2CCC(CNc3c(N4CCOCC4)c(=O)c3=O)CC2)cc1", "note": "(centres undefined)", "inhibition": "3.7%"}, {"smiles": "CC(Sc1nnc(Cc2ccc([N+](=O)[O-])cc2)o1)C(N)=O", "note": "(centres undefined)", "inhibition": "5.64%"}, {"smiles": "S=C(NCCC1=CCCCC1)Nc1ccccc1", "inhibition": "2.15%"}, {"smiles": "CC(=O)c1c(C)[nH]c(C(=O)NCc2ccc(C)cc2)c1C", "inhibition": "5.25%"}, {"smiles": "Cc1ccc(SCc2cc(=O)[nH]c(N3CCCCC3)n2)cc1", "inhibition": "7.96%"}, {"smiles": "COc1ccc(C(=O)Nc2cc(C)ccc2NC(=O)COc2ccccc2)cc1", "inhibition": "-12.5%"}, {"smiles": "CCCCOc1ccc(C(C)(O)CCN2CCOCC2)cc1", "note": "(centres undefined)", "inhibition": "12.6%"}, {"smiles": "Cc1[nH]n(-c2cccc(Cl)c2)c(=O)c1-c1ccc(Cl)cc1", "inhibition": "55.6% (active)"}, {"smiles": "N=c1oc2ccccc2cc1C(=O)N/N=C/c1ccccc1", "inhibition": "-3.5%"}, {"smiles": "Cc1nn(C)cc1/C=C1\\CCC/C(=C\\c2cn(C)nc2C)C1=O", "inhibition": "12.9%"}, {"smiles": "Cc1ccc(C(=O)OC2=CC(=O)CC(C)(C)C2)cc1", "inhibition": "-1.57%"}, {"smiles": "Cc1ccccc1NC(=S)Nc1cccc([N+](=O)[O-])c1", "inhibition": "-0.57%"}, {"smiles": "CC(CC(=O)Nc1cc(C(F)(F)F)ccc1Cl)c1ccccc1", "note": "(centres undefined)", "inhibition": "16%"}, {"smiles": "O=C(Nc1ccc2c(c1)OCCO2)c1ccc(Cl)c(S(=O)(=O)N2CCCCC2)c1", "inhibition": "7.53%"}, {"smiles": "O=C(CN1CCN(S(=O)(=O)c2ccc(Cl)s2)CC1)NCc1ccc(Cl)cc1", "inhibition": "15.8%"}, {"smiles": "O=c1cc(Cn2nnc(-c3ccc(Cl)cc3)n2)nc2sccn12", "inhibition": "11.5%"}, {"smiles": "COC(=O)NC1(C(F)(F)F)NC(=O)N(C2CCCCC2)C1=O", "note": "(centres undefined)", "inhibition": "-7.51%"}, {"smiles": "CCCc1ccc(OCC(=O)NNC(=S)NC(=O)c2ccco2)cc1", "inhibition": "33.4% (active)"}, {"smiles": "Cc1ccc(OC(=O)c2ccccc2C(=O)OCC(F)(F)C(F)F)cc1", "inhibition": "5.33%"}, {"smiles": "Cc1cc2c(c(=O)n1C)C(C(C)C)C(C#N)=C(N)O2", "note": "(centres undefined)", "inhibition": "-3.4%"}, {"smiles": "CCC(c1nnnn1Cc1ccco1)N(CCc1ccccc1)Cc1cc2cccc(C)c2[nH]c1=O", "note": "(centres undefined)", "inhibition": "52.5% (active)"}, {"smiles": "CCC(=O)Nc1ccccc1N1CCN(S(C)(=O)=O)CC1", "inhibition": "13.1%"}, {"smiles": "Cc1ccc(NC(=O)CN2CCc3ccccc3C2)cc1", "inhibition": "8.09%"}, {"smiles": "CCC(C)(C)n1nnnc1C(c1ccccc1OC)N1CCSCC1", "note": "(centres undefined)", "inhibition": "17.9%"}, {"smiles": "COc1ccc(Cl)cc1NC(=O)CN(C)C(=O)CNC(=O)C12CC3CC(CC(C3)C1)C2", "inhibition": "11.5%"}, {"smiles": "O=C(NCc1cccnc1)c1cccnc1Sc1ccc(Cl)cc1", "inhibition": "-2.08%"}, {"smiles": "CS(=O)(=O)N1CCN(c2ccc(C(=O)NC3C4CC5CC(C4)CC3C5)cc2[N+](=O)[O-])CC1", "note": "(centres undefined)", "inhibition": "-2.2%"}, {"smiles": "Cn1cccc1C1(C(F)(F)F)NCCNC1=O", "note": "(centres undefined)", "inhibition": "48.1% (active)"}, {"smiles": "O=C(CN1C(=O)NC(Cc2ccccc2)(Cc2ccccc2)C1=O)NCC1CCCCC1", "inhibition": "16.1%"}, {"smiles": "CCCSc1nsc(N)n1", "inhibition": "3.53%"}, {"smiles": "O=C(c1ccccc1)C(Cn1cncn1)C(Sc1ccccc1)c1ccccc1", "note": "(centres undefined)", "inhibition": "26.1%"}, {"smiles": "CCOc1cc(NC(=O)c2ccco2)c(OCC)cc1NC(=O)COc1ccccc1", "inhibition": "6.65%"}, {"smiles": "O=C(Nc1ccc(Cl)cn1)Nc1cccs1", "inhibition": "19.8%"}, {"smiles": "CCOc1cc(CNCCN(C)C)c(Cl)cc1OCC(=O)NCCc1ccccc1", "inhibition": "7.63%"}, {"smiles": "Cc1cc(C)n(-c2nc(SCC(=O)N3CCCC3)c3c4c(sc3n2)CCCC4)n1", "inhibition": "24.5%"}, {"smiles": "Cc1csc(=NC(=O)c2ccccc2)n1CCO", "inhibition": "7.5%"}, {"smiles": "CCOC(=O)CSC1=C(C#N)C(c2ccco2)C(C(=O)OCc2ccccc2)=C(C)N1", "note": "(centres undefined)", "inhibition": "24.9%"}, {"smiles": "CC(=O)Nc1cc(C(=O)O)ccc1S(=O)(=O)c1ccc(Cl)cc1", "inhibition": "8.39%"}, {"smiles": "COc1ccccc1N1CCN(Cc2nnnn2CCc2ccccc2)CC1", "inhibition": "7.81%"}, {"smiles": "Cc1noc(C)c1CSCC(=O)Nc1nc2ccc(Oc3ccccc3)cc2s1", "inhibition": "56.3% (active)"}]}]}
